Laboratory results reported in PubChem BioAssay AID463173 (ICCB-Longwood Screening Facility, Harvard Medical School, 2010).
Hit rate of the full screen: of about 52,000 compounds, about 1,700 (3.3%) were called active. This is one part of a sample in which actives are shown more often than they occur. Values without a mark were called inactive. No stated cut-off is given here; in the data, active means survival mostly below about 52% (no sharp cut-off); inactive means mostly above about 56%.

What follows are compounds tested on Wild type (assay: S. aureus survival, RN4220 and DeltatarO strains – OD600, teichoic acid synthesis inhibitors, primary screen (AID 463173)). Details: S. aureus RN4220 wild type/DeltatarO growth, OD600, 18 h, stronger effect = lower value, screened at 18.75 µg/mL (by protocol).
`CCC(Sc1ccc2nnc(CCNS(=O)(=O)c3ccc(OC)cc3)n2n1)C(=O)OC` (stereo not given) gave a survival of 84%.
`COc1cc2ccccc2cc1C(=O)Nc1ccc2oc(-c3cccc(Cl)c3Cl)nc2c1` gave a survival of 71%.
`CCc1nn2c(=O)cc(COC(=O)C3CCCCC3)nc2s1` gave a survival of 72%.
Compound `Cc1ccc(N(C)S(=O)(=O)c2nnc(NC(=O)CC(C)C)s2)cc1` has a survival of 87%.
`O=C(NCCSc1c(-c2ccc(Br)cc2)[nH]c2ccccc12)c1ccc(S(=O)(=O)N2CCOCC2)cc1` gave a survival of 84%.
`O=C(C1CCN(c2ncnc3c2nc2n3CCCCC2)CC1)N1CCN(c2ccccc2)CC1` showed a survival of 71%.
Compound `COc1ccc(C(=O)Nc2nc3c(s2)CCc2cc(OC)ccc2-3)cc1` has a survival of 41%.
`Cc1cc2c(cc1S(=O)(=O)NCc1ccc(F)cc1)OCC(=O)N2` gave a survival of 82%.
In the case of `Cc1ccc(NC(=O)CSc2ncc3c(n2)-c2ccc(Cl)cc2N(C)S3(=O)=O)cc1F`, the survival is reported as 69%.
Work on `CCOc1ccc(OC(=O)c2c(-c3ccccc3Cl)noc2C)cc1` yielded a survival of 59%.
`COc1ccc(Cc2nc3ccccc3n2Cc2ccccc2C)cc1` was tested, and the survival was 1% (active).
`Cc1ccc(-n2c(=O)c3c(C)c(C(=O)N(C)C)sc3n(Cc3ccccc3C)c2=O)cc1C` was tested, and the survival was 73%.
In the case of `O=C1CCSc2ccc(S(=O)(=O)Nc3ccc(Cl)c(C(F)(F)F)c3)cc2N1`, the survival is reported as 81%.
For `COc1ccc(-c2cc(C(F)(F)F)nc(NCCc3ccccc3)n2)cc1OC`, the survival was 81%.
For `O=C(c1ccc(Cl)cc1)n1nc(-c2ccccc2)nc1NCc1ccco1`, the survival was 24% (active).
`O=C(NCCc1ccc(F)cc1)C(=O)NCC(c1ccco1)S(=O)(=O)c1cccs1` (stereo not given) was tested, and the survival was 53%.
`COc1ccc(OCCCn2c(C3CC(=O)N(c4ccc(F)cc4)C3)nc3ccccc32)cc1` (stereo not given) showed a survival of 85%.
`Cc1nc2nc(NC(=O)C(C)C)[nH]n2c(=O)c1Cc1ccccc1` gave a survival of 88%.
For `Nc1ncc(S(=O)(=O)Nc2ccc(OC(F)(F)F)cc2)cn1`, the survival was 63%.
`COc1ccccc1N1CCN(c2nc(-c3ccc(C)cc3)nc3ccccc23)CC1` showed a survival of 72%.
`CCN(CC)C(=O)c1sc(NC(=O)C2c3ccccc3Oc3ccccc32)c(C(=O)OC(C)C)c1C` was tested, and the survival was 8% (active).
For `COc1ccc(C2c3c(-c4c(C)cc(C)cc4O)n[nH]c3C(=O)N2Cc2ccco2)cc1` (stereo not given), the survival was 15%.
With `COC(=O)C1=C(C)N(C(C)C)C(=O)C1(NC(=O)c1ccc(C(C)(C)C)cc1)C(F)(F)F` (stereo not given) the survival was 65%.
`O=C(NCC(c1ccco1)S(=O)(=O)c1cccs1)c1ccc(C(F)(F)F)cc1` (stereo not given) was tested, and the survival was 83%.
`Cc1cccn2c(=O)cc(COc3cccc(NC(=O)c4ccccc4F)c3)nc12` was tested, and the survival was -6% (active).
